PMC7862700, “An all-to-all approach to the identification of sequence-specific readers for epigenetic DNA modifications on cytosine”

Assays:
Experiment in all cases: DAPPL (digital affinity profiling via proximity ligation, sequencing); 10 mM Tris-HCl pH 7.5, 50 mM NaCl, 1 mM DTT, 4% glycerol, room temperature, 30 min; GST-TFs on glutathione beads, 16-mer random dsDNA library, 0.1% formaldehyde crosslink after washing; high values mean tight binding
FEV = target: T1, FEV (Homo sapiens, UniProt Q99581 1-238); conditions: protein: recombinant; tags: N-terminal GST; dsDNA, one strand shown
T1 sequence: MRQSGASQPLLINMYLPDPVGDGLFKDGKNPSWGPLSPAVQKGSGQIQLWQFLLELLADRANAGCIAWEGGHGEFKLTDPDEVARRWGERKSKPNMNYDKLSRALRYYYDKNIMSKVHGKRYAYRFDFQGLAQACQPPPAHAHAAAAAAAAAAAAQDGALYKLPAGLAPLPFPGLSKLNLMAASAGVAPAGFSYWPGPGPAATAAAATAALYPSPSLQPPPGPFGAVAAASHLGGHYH
In short: (§1)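 The binding signal reported is, for every hexamer, its read frequency for a factor over its read frequency for the tag-only sample. Reads came from pools of yeast-expressed, GST-fused human transcription factors on glutathione beads, barcoded with DNA and mixed with that sample, which were incubated with 200 nmole of a random double-stranded 16-mer DNA library in Tris/NaCl/DTT/glycerol buffer at room temperature for 30 min. After washing, the pools were crosslinked with 0.1% formaldehyde, proximity-ligated with BsaI/T4 ligase for 1 h at 37 °C, PCR-amplified and sequenced on an Illumina NextSeq500.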

ETV5 = ETV5 (Homo sapiens, UniProt P41161 1-510); conditions: protein: recombinant; tags: N-terminal GST; dsDNA, one strand shown
In short: as §1

HSF1 = HSF1 (Homo sapiens, UniProt Q00613 1-529); conditions: protein: recombinant; tags: N-terminal GST; chain copies: 3; dsDNA, one strand shown
In short: as §1

SPIC = target: T2, SPIC (Homo sapiens, UniProt Q8N5J4 1-248); conditions: protein: recombinant; tags: N-terminal GST; dsDNA, one strand shown
T2 sequence: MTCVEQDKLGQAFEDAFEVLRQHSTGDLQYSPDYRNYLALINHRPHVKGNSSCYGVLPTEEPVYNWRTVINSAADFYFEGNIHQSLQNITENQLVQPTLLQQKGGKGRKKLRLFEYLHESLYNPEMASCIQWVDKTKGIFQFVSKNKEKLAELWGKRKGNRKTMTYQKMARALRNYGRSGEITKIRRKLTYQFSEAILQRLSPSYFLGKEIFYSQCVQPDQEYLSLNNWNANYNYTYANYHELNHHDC
In short: as §1

ELF4 = ELF4 (Homo sapiens, UniProt Q99607 1-663); conditions: protein: recombinant; tags: N-terminal GST; dsDNA, one strand shown
In short: as §1

ELK4 = target: T3, ELK4 (Homo sapiens, UniProt P28324-2 1-405); conditions: protein: recombinant; tags: N-terminal GST; dsDNA, one strand shown
T3 sequence: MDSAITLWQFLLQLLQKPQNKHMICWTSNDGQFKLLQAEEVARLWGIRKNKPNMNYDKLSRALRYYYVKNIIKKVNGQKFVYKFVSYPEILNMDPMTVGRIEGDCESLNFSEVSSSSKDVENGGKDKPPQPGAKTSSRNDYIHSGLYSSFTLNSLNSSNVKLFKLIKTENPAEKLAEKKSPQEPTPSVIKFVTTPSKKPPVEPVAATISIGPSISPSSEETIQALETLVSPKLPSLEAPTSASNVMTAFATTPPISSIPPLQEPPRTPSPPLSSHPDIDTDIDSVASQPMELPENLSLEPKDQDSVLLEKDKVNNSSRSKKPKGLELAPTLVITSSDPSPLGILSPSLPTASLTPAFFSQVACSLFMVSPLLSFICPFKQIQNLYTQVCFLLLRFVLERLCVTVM
In short: as §1

ETV2 = target: T4, ETV2 (Homo sapiens, UniProt O00321 1-342); conditions: protein: recombinant; tags: N-terminal GST; dsDNA, one strand shown
T4 sequence: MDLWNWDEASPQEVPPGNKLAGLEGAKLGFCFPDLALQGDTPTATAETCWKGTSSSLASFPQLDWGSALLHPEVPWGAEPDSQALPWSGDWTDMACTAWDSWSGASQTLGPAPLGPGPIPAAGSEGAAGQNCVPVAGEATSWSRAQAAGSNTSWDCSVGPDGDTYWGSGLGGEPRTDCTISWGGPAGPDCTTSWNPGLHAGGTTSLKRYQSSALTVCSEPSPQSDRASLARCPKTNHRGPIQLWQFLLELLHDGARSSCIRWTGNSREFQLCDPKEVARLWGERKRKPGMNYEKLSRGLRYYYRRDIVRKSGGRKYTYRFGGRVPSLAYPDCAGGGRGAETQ
In short: as §1

ELF3 = target: T5, ELF3 (Homo sapiens, UniProt P78545 1-371); conditions: protein: recombinant; tags: N-terminal GST; dsDNA, one strand shown
T5 sequence: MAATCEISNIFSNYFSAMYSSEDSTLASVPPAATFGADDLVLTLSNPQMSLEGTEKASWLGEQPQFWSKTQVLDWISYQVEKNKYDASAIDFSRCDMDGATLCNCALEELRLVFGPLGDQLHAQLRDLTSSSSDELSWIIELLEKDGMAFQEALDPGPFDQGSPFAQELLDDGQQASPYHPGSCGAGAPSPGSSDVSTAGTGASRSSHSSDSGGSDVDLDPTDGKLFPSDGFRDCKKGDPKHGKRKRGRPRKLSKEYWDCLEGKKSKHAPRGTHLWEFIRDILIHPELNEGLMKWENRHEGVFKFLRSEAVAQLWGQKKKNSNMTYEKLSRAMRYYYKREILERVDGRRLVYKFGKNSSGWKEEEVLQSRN
In short: as §1

CRX = CRX (Homo sapiens, UniProt O43186 1-299); conditions: protein: recombinant; tags: N-terminal GST; dsDNA, one strand shown
In short: as §1

ETV1 = ETV1 (Homo sapiens, UniProt P50549 1-477); conditions: protein: recombinant; tags: N-terminal GST; dsDNA, one strand shown
In short: as §1

ERF = target: T6, ERF (Homo sapiens, UniProt P50548 1-548); conditions: protein: recombinant; tags: N-terminal GST; dsDNA, one strand shown
T6 sequence: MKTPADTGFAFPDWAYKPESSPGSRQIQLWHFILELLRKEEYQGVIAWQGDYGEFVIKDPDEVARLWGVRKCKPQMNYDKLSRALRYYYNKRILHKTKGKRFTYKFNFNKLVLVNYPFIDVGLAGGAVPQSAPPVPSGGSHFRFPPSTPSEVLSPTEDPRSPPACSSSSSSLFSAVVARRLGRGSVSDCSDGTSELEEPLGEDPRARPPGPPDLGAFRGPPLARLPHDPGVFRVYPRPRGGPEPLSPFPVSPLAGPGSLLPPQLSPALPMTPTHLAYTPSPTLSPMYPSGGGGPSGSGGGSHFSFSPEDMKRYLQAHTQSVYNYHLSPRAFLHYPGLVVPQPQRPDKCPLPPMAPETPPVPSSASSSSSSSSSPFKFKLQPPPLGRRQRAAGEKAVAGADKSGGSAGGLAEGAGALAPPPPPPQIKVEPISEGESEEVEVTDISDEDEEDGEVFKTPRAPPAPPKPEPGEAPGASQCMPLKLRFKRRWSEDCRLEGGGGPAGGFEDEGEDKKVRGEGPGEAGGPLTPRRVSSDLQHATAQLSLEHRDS
In short: as §1

ETV3L = target: T7, ETV3L (Homo sapiens, UniProt Q6ZN32 1-361); conditions: protein: recombinant; tags: N-terminal GST; dsDNA, one strand shown
T7 sequence: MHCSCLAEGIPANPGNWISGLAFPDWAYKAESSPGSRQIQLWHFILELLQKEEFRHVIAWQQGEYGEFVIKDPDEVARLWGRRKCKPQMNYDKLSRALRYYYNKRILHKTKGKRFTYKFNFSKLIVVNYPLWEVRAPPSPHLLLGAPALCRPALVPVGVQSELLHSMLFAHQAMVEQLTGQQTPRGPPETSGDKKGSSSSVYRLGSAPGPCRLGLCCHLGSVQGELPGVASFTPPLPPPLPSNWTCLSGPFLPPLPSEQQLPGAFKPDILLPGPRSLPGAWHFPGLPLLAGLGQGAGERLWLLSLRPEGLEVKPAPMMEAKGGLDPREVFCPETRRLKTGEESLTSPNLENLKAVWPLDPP
In short: as §1

ETS2 = target: T8, ETS2 (Homo sapiens, UniProt P15036 1-469); conditions: protein: recombinant; tags: N-terminal GST; dsDNA, one strand shown
T8 sequence: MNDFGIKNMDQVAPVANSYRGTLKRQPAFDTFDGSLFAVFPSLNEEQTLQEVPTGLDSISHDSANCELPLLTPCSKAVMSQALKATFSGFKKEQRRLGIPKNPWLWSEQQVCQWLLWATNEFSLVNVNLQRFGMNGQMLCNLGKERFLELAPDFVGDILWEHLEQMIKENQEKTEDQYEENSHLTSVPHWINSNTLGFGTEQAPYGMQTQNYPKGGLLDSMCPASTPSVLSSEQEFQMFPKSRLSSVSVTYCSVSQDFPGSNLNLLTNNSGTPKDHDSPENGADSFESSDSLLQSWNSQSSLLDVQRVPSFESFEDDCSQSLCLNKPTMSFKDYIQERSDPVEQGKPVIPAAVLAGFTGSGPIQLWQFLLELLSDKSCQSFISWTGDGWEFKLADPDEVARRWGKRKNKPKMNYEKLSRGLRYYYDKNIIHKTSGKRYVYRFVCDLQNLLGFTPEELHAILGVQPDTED
In short: as §1

SPDEF = target: T9, SPDEF (Homo sapiens, UniProt O95238 1-335); conditions: protein: recombinant; tags: N-terminal GST; dsDNA, one strand shown
T9 sequence: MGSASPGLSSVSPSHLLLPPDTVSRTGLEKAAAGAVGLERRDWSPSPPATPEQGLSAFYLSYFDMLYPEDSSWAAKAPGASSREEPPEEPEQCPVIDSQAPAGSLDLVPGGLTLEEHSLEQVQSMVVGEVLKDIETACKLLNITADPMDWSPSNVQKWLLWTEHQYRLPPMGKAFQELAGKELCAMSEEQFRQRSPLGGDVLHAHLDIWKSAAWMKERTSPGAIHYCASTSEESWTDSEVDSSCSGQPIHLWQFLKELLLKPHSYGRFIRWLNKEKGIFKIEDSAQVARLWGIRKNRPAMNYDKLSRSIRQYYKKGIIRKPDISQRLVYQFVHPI
In short: as §1

ETV7 = target: T10, ETV7 (Homo sapiens, UniProt Q9Y603 1-341); conditions: protein: recombinant; tags: N-terminal GST; dsDNA, one strand shown
T10 sequence: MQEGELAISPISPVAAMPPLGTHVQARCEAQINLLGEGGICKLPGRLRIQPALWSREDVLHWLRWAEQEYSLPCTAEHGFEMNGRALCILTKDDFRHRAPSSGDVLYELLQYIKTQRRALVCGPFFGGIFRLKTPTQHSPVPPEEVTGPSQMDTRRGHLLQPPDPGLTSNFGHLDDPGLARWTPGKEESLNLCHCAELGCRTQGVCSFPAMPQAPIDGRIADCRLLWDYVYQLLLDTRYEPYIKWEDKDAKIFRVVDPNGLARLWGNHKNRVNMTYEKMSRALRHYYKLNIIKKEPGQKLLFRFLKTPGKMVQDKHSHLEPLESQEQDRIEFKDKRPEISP
In short: as §1

ELF5 = target: T11, ELF5 (Homo sapiens, UniProt Q9UKW6-2 1-255); conditions: protein: recombinant; tags: N-terminal GST; dsDNA, one strand shown
T11 sequence: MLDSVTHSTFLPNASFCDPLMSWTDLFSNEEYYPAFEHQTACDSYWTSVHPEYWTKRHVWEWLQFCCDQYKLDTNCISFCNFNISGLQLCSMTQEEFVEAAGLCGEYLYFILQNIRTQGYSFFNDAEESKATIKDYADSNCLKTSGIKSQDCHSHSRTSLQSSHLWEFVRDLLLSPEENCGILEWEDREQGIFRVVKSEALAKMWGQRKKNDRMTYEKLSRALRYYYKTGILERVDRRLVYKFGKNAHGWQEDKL
In short: as §1

ETV3 = target: T12, ETV3 (Homo sapiens, UniProt P41162-2 1-143); conditions: protein: recombinant; tags: N-terminal GST; dsDNA, one strand shown
T12 sequence: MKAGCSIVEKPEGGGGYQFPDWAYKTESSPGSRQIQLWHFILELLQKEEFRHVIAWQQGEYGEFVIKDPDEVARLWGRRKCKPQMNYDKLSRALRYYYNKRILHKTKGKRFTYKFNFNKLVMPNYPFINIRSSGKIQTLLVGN
In short: as §1

ETV6 = ETV6 (Homo sapiens, UniProt P41212 1-452); conditions: protein: recombinant; tags: N-terminal GST; dsDNA, one strand shown
In short: as §1

Sequence of CRX (O43186 whole entry): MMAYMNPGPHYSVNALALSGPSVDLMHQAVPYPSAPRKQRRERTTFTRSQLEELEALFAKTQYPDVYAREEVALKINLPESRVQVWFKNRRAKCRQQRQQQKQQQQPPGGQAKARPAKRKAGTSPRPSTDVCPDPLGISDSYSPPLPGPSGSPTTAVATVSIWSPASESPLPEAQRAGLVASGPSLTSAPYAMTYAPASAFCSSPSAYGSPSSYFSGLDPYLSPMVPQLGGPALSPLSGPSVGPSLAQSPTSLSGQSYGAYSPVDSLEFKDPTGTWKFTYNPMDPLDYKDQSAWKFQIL
Sequence of ETV1 (P50549 whole entry): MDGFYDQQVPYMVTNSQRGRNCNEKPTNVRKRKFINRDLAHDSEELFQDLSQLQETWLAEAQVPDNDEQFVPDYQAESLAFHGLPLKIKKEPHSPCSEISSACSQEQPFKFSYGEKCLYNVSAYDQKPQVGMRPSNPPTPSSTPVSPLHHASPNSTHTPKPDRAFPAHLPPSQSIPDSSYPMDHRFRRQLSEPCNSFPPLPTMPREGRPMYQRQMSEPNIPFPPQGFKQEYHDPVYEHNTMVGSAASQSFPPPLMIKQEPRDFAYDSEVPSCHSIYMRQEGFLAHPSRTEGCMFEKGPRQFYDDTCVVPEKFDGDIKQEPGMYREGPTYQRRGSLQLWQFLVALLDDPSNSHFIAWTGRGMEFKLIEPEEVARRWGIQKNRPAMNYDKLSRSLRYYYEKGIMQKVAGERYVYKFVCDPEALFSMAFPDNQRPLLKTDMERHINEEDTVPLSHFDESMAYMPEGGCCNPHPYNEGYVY
Sequence of ELF4 (Q99607 whole entry): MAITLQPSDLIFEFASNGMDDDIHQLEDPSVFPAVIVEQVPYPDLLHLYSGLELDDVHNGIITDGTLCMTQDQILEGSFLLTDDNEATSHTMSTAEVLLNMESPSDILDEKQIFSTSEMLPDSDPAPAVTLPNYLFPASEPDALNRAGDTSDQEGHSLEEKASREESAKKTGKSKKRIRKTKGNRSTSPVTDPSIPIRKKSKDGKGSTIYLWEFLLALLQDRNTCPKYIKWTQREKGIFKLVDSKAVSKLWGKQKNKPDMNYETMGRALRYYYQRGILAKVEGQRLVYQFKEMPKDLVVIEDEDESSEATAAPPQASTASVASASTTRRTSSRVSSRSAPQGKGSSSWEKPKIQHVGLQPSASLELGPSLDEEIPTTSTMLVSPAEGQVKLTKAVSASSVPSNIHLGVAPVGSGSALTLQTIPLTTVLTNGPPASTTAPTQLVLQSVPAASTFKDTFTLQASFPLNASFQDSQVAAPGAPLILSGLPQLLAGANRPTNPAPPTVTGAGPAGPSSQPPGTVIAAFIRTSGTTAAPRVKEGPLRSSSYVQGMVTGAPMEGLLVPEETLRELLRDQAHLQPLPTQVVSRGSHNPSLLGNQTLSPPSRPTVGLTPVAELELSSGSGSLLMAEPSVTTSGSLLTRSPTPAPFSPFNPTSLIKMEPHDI
Sequence of ETV5 (P41161 whole entry): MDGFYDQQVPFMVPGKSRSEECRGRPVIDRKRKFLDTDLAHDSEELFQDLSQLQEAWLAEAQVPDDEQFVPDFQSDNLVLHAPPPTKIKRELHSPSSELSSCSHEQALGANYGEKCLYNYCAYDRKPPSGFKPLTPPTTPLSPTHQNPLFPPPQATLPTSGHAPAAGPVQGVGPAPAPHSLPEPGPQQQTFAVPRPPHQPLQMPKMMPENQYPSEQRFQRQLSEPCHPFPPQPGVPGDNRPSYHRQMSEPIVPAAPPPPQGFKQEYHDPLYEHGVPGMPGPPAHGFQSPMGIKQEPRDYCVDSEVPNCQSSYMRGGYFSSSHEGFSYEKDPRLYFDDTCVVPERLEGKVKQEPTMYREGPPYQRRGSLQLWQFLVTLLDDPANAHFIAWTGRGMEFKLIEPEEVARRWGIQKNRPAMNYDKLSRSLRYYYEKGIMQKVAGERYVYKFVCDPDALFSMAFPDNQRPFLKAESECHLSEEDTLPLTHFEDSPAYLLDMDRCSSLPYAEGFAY
Sequence of HSF1 (Q00613 whole entry): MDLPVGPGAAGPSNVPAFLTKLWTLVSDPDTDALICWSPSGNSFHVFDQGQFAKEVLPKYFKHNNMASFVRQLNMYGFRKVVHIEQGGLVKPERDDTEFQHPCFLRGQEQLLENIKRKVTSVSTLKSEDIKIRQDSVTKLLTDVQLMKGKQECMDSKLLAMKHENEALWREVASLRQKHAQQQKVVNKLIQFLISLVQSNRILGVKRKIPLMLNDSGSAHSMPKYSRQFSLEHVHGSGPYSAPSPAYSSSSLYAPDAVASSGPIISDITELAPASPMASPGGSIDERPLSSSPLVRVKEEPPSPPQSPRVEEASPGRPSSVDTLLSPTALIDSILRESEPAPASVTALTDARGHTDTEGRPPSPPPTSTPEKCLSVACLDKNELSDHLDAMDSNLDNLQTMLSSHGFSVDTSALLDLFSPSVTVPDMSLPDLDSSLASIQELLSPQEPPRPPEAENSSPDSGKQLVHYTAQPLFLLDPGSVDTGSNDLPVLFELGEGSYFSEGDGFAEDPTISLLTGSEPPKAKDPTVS
Sequence of ETV6 (P41212 whole entry): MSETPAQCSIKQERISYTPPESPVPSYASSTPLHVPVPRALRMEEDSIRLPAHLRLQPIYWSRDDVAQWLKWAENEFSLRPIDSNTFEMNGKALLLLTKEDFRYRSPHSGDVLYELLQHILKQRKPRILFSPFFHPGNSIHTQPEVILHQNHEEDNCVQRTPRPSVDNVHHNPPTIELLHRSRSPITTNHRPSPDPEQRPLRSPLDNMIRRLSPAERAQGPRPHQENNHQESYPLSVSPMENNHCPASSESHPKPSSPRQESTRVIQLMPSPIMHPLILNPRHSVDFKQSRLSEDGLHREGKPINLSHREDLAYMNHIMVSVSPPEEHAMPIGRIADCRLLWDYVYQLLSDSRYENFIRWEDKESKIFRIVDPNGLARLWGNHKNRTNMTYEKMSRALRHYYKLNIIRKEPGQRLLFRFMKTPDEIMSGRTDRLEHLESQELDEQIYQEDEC

Sequence: CCTCGC
- binding signal (FEV): 1.37 fold enrichment (6-mer frequency, TF over GST control)
- binding signal (ETV5): 1.51 fold enrichment (6-mer frequency, TF over GST control)
- binding signal (HSF1): 1.36 fold enrichment (6-mer frequency, TF over GST control)
- binding signal (SPIC): 1.46 fold enrichment (6-mer frequency, TF over GST control)
- binding signal (ELF4): 1.6 fold enrichment (6-mer frequency, TF over GST control)
- binding signal (ELK4): 1.62 fold enrichment (6-mer frequency, TF over GST control)
- binding signal (ETV2): 1.6 fold enrichment (6-mer frequency, TF over GST control)
- binding signal (ELF3): 1.56 fold enrichment (6-mer frequency, TF over GST control)
- binding signal (CRX): 1.16 fold enrichment (6-mer frequency, TF over GST control)
- binding signal (ETV1): 1.54 fold enrichment (6-mer frequency, TF over GST control)
- binding signal (ERF): 1.31 fold enrichment (6-mer frequency, TF over GST control)
- binding signal (ETV3L): 1.53 fold enrichment (6-mer frequency, TF over GST control)
- binding signal (ETS2): 1.41 fold enrichment (6-mer frequency, TF over GST control)
- binding signal (SPDEF): 1.42 fold enrichment (6-mer frequency, TF over GST control)
- binding signal (ETV7): 1.48 fold enrichment (6-mer frequency, TF over GST control)
- binding signal (ELF5): 1.41 fold enrichment (6-mer frequency, TF over GST control)
- binding signal (ETV3): 1.45 fold enrichment (6-mer frequency, TF over GST control)
- binding signal (ETV6): 1.25 fold enrichment (6-mer frequency, TF over GST control)
